SMILES strings stand for the structures. The panel holds about 83,000 compounds, 20% with a hit somewhere; the sample as a whole holds those more often.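 Activity criterion: percent growth below 10, measured after cells in 96-well plates were exposed to a single compound concentration for 48 hours.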 Values without a mark were called inactive. The source made the active and inactive calls.

The first test has as its system BT-549 breast. The test can be described thus: NCI-60 one-dose screen, 48 h (100 = growth as untreated, 0 = no growth, -100 = all killed). As to conditions: 10 µM unless noted.
With `COc1ccc(-c2nnc(N3CCN(C(=O)CN4CCN(c5ccccc5)CC4)CC3)nc2-c2ccc(OC)cc2)cc1`, the growth is -16.1% (active). The same measure, in the same setting: in the case of `O=C(/C(=C/c1ccc([N+](=O)[O-])cc1)SCc1ccc(Cl)cc1)c1ccc(F)cc1` it was 78.2%; in that of `CCOCCc1c(O)nc(SC)[nH]c1=O`, 110%.

A further test concerns MDA-MB-435 melanoma. The description is as above. As to conditions: 10 µM unless noted.
On to `CN(C)C(CNc1oc(-c2cccc3ccccc23)nc1C#N)c1ccco1` (stereo unspecified), for which the growth is 97.4%. In the case of `COc1cc(C(C)c2ccc3c(ccn3C)c2)cc(OC)c1OC` (stereo unspecified), the growth was -40.6% (active). Same read-out and setting: for `COC(=O)/C=C1\SC(=Nc2cccc(Cl)c2)N(CCc2c[nH]c3ccccc23)C1=O` the value was 42.7%; for `Nn1c(SCC(=O)Nc2ccc(Cl)cc2)nnc1-c1cc(F)c(Cl)cc1Cl`, 97.3%. Regarding `Cc1nc2sc(C(=O)Nc3ccccc3)c(N)c2cc1C(C)O` (stereo unspecified), the growth is -41.1% (active). For `CC1(C)[C@@H](O)CC[C@]2(C)[C@H]3CC[C@@H]4[C@H]5[C@H](c6cn(-c7ccccc7)nn6)CC[C@]5(CO)CC[C@@]4(C)[C@]3(C)CC[C@@H]12`, the growth is 93.9%.

Consider `Cc1ccccc1NC(=O)c1sc2nc(C)c(C(C)O)cc2c1N` (stereo unspecified), for which the growth was 1.71% (active).

Regarding `c1ccc(-c2n(Cc3ccc4ccccc4n3)cc[n+]2Cc2ccc3ccccc3c2)cc1`, the growth was 2.12% (active). Turning to `CCOCc1cc(C(C)(C)C)ccc1O`, the growth is 102%. `CN1C(=O)c2cc(Cl)nc3c(NC(=O)c4cccc(Cl)c4)c(Cl)c(NC(=O)c4cccc(Cl)c4)c1c23`: the growth is 3.49% (active).

On to `COc1cccc(NC(=O)Nc2ccc(Oc3ncnc4[nH]c(C)c(C)c34)cc2)c1`, for which the growth was 100%. `COc1ccc2nc(-c3ccc(Cl)cc3)cc(C(=O)N3N=C(c4ccc(N)cc4)CC3c3ccccc3)c2c1` (stereo unspecified): the growth was 4.25% (active). Consider `Cc1cc(C)c(NC(=O)c2sc3nc4c(cc3c2N)CCCCCC4)c(C)c1`, for which the growth was 4.56% (active).

Regarding `COCCOCCOCc1n(Cc2ccc3ccccc3c2)c2ccccc2[n+]1Cc1ccc2ccccc2c1`, the growth is 7.86% (active). On the same count and under the same terms, in the case of `Nc1ccc(C(=O)Nc2cccc(C(=O)Nc3ccc4c(O)c(N=Nc5ccc(N=Nc6ccc(S(=O)(=O)O)cc6)cc5)c(S(=O)(=O)O)cc4c3)c2)cc1` it was 106%; in that of `COC(=O)c1oc2c(C(=O)/C=C/c3ccc(OC)cc3)c(OCCCN3CCCCC3)ccc2c1C`, 6.56% (active). Take `c1ccc(-c2n(Cc3ccc4ccccc4n3)cc[n+]2Cc2ccc3ccccc3n2)cc1`: the growth was 15.4%. The same measure, in the same setting: for `Nc1ccccc1NS(=O)(=O)c1ccc(Cl)cc1` the value was 90.6%; for `O=C(CCc1nnc2sc(OCc3ccccc3)nn12)c1nc2ccc([N+](=O)[O-])cc2[nH]1`, 106%. For `CCCCc1ccc(N=Nc2ccc(OCC[N+](C)(C)C)cc2)cc1`, the growth was 88.6%.

In the case of `COc1cc(NC(=O)Nc2cnc(Nc3ccc(N4CCOCC4)cc3)nc2Oc2ccc(F)cc2)cc(OC)c1`, the growth was 88.3%. Consider `COc1ccc(-c2cc(-c3nnc(SCC(=O)Nc4ccc(/C(C)=N\O)cc4)n3-c3ccccc3)c3cc(OC)ccc3n2)cc1`, for which the growth was 79.2%. On to `CCSc1nc(Cl)c(C#N)c(-c2ccc(F)cc2)n1`, for which the growth is 91.8%.

Consider `O=c1c2ccccc2n(CC(O)CN2CCCC2)c2c(Br)cccc12` (stereo unspecified), for which the growth is 86.8%. For the compound `C#CCN(CCCOc1ccc(Cl)cc1Cl)CCCSC(=O)CCCCCN1/C(=C\C=C2/CCCC(/C=C/C3=[N+](CCCCCC(=O)[O-])c4ccccc4C3(C)C)=C2Cl)C(C)(C)c2ccccc21`, the growth is -60.1% (active). Regarding `COc1ccc2nc(-c3ccc(OC)c(OC)c3)cc(-c3nnc(SCC(=O)Nc4ccc(/C(C)=N\O)cc4)n3-c3ccccc3)c2c1`, the growth is 84.9%.

With `COc1ccc(C(=S)c2cc(OC)c(OC)c(OC)c2)cc1OC(=O)CCl`, the growth was -8.11% (active). Regarding `CCCCc1n(Cc2ccc3ccccc3n2)cc[n+]1Cc1ccc2ccccc2c1`, the growth was 1.33% (active). Regarding `CN(CCC#N)C(=O)Nc1ccccc1`, the growth is 107%.

As for `CCn1cc(C(=O)O)c(=O)c2cc(F)c(N3CCN(CC(=O)Nc4ccc(/C(C)=N/OC)cc4)CC3)cc21`, the growth was 102%. Same read-out and setting: for `COc1ccc2c(c1)C1(C(=O)N2)C(C#N)=C(c2ccccc2)Nc2c1c(-c1ccccc1)nn2-c1ccccc1` (stereo unspecified) the value was 55.3%. On to `O=C(CCc1nnco1)c1nc2ccc([N+](=O)[O-])cc2[nH]1`, for which the growth was 106%. `Nc1c(C(=O)Nc2cccc3ccccc23)sc2nc3c(cc12)CCCCC3`: the growth was -32.2% (active).

Take `C[C@]12CC[C@@H]3c4ccc(O)cc4CC[C@H]3[C@@H]1C[C@H](O)C2`: the growth was 0.155% (active).

As to `C(=C\c1cn(-c2ccccc2)nc1-c1ccccc1)/c1nnc(-c2c[nH]c3ccccc23)o1`, the growth was 49%. As to `COc1ccc(-c2nnc(N3CCN(C(=O)CN4CCN(c5ccccc5)CC4)CC3)nc2-c2ccc(OC)cc2)cc1`, the growth is 22.7%. In the case of `O=C(/C(=C/c1ccc([N+](=O)[O-])cc1)SCc1ccc(Cl)cc1)c1ccc(F)cc1`, the growth was 49.2%. For the compound `CCOCCc1c(O)nc(SC)[nH]c1=O`, the growth is 120%.
